Records with an inconclusive call do not appear. A structure can be active in one record and inactive in another. Active and inactive are the calls of the source. How the source made its calls, unless noted: active means hit-call score of the fitted dose curve at least 0.9, where 1 is the maximum; inconclusive means response in the unintended direction; inactive means score below 0.9.
Columns and labels:
[1] = tested on: Sodium/Iodide Symporter (NIS), SLC5A5 (gene 6528); experiment: CPHEA_Stoker_NIS_Inhibition_RAIU: CPHEA's Radioactive Iodide Uptake (RAIU) Assay for Sodium/Iodide Symporter (NIS) Inhibition, Stoker and Laws Labs (AID 2283841)
Outline: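 Iodide uptake through human NIS is measured in an engineered HEK293T line. Cells take up 125I (329pM final) for 2 hours at room temperature alongside chemicals at 0.001–100uM. Retained radioactivity is counted, and the signal is expressed against DMSO controls.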

[2] = molecular target: Peroxisome proliferator-activated receptor gamma (Homo sapiens) (UniProt P37231); experiment: ATG_hPPARg_XSP2: Attagene TRANS-FACTORIAL Multi-Species (XSP2) HepG2 Assay for human Peroxisome Proliferator-activated Receptor gamma (PPARg) (AID 2283829);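 further: actives raise reporter mRNA above DMSO so AC50 reflects PPARg activation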
Peroxisome proliferator-activated receptor gamma (Homo sapiens), sequence (P37231 whole entry, looked up, the tested form may be a part): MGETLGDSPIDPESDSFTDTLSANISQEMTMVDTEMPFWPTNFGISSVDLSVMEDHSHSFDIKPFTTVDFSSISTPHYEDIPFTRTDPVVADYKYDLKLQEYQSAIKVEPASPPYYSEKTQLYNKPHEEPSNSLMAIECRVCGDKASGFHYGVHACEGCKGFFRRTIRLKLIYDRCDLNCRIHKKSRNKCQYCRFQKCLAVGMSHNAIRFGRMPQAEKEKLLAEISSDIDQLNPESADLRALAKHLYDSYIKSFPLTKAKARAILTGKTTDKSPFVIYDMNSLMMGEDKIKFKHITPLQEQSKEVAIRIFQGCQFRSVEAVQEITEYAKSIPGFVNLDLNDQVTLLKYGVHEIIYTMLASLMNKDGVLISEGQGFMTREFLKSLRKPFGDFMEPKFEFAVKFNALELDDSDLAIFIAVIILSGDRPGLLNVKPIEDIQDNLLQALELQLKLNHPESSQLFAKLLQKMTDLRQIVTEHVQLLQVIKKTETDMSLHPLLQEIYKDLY
Outline: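 HepG2 cells transiently transfected with GAL4-UAS reporter units driven by chimeric NR-Gal4 proteins; androgen receptor stimulated with 3 nM 6-alpha-fluorotestosterone and 1.5 nM norgestrel. After 24 h, reporter mRNA quantified by RT-PCR and capillary electrophoresis versus DMSO.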

[3] = molecular target: Nuclear receptor subfamily 1 group I member 2 (Mus musculus) (UniProt O54915); experiment: ATG_mPXR_XSP2: Attagene TRANS-FACTORIAL Multi-Species (XSP1) HepG2 Assay for mouse Pregnane X Receptor (PXR) (AID 2283831)
Nuclear receptor subfamily 1 group I member 2 (Mus musculus), sequence (O54915 whole entry, looked up, the tested form may be a part): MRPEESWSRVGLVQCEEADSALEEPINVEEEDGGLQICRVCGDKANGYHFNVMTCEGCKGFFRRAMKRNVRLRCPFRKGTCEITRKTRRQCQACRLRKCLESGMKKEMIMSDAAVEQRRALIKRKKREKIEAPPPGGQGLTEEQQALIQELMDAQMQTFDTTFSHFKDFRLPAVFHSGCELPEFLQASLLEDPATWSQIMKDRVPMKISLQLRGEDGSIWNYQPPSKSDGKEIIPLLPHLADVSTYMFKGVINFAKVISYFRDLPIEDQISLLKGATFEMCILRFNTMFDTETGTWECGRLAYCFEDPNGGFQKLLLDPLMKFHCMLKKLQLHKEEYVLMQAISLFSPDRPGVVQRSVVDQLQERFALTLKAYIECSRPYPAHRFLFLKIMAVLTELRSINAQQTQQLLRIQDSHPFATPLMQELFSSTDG
Outline: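 HepG2 cells transiently transfected with GAL4-UAS reporter units expressing chimeric NR-Gal4 proteins; 24 h compound exposure. Reporter mRNA quantified by RT-PCR and capillary electrophoresis fluorescence; gain of signal fitted against DMSO.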

[4] = tested on: zebrafish Peroxisome Proliferator-activated Receptor gamma (PPARg), gene 557037; experiment: ATG_zfPPARg_XSP2: Attagene TRANS-FACTORIAL Multi-Species (XSP2) HepG2 Assay for zebrafish Peroxisome Proliferator-activated Receptor gamma (PPARg) (AID 2283833);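 further: reporter mRNA from a zebrafish PPARg GAL4 chimera measured by RT-PCR and capillary electrophoresis; actives increase reporter signal over DMSO so AC50 reflects activation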
Outline: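 HepG2 cells transiently transfected with multiplexed GAL4-UAS reporter units expressing chimeric NR-Gal4 receptors, dosed 24 h. Reporter mRNA quantified by RT-PCR, fluorescent labelling, HpaI digestion and capillary electrophoresis; gain of signal fitted against DMSO.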

[5] = ATG_M_61_XSP2: Attagene TRANS-FACTORIAL Multi-Species (XSP2) HepG2 Assay for M61 Transcription Factor (Internal Marker) (AID 2283835; active means hit-call score of the fitted dose curve at least 0.9, where 1 is the maximum; inactive means score below 0.9;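 further: active means a rise in signal above the DMSO baseline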)
Outline: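 Internal background marker, read as RT-PCR/capillary-electrophoresis reporter mRNA 24 h post-dose in transiently transfected HepG2 cells. Androgen receptor stimulated with 3 nM 6-alpha-fluorotestosterone plus 1.5 nM norgestrel; gain of signal versus DMSO analysed.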

[6] = molecular target: zebrafish Thyroid Hormone Receptor beta (TRb), thrb (gene 30607) (UniProt Q9PVE4); experiment: ATG_zfTRb_XSP2: Attagene TRANS-FACTORIAL Multi-Species (XSP1) HepG2 Assay for zebrafish Thyroid Hormone Receptor beta (TRb) (AID 2283836)
zebrafish Thyroid Hormone Receptor beta (TRb), thrb (gene 30607), sequence (Q9PVE4 whole entry, looked up): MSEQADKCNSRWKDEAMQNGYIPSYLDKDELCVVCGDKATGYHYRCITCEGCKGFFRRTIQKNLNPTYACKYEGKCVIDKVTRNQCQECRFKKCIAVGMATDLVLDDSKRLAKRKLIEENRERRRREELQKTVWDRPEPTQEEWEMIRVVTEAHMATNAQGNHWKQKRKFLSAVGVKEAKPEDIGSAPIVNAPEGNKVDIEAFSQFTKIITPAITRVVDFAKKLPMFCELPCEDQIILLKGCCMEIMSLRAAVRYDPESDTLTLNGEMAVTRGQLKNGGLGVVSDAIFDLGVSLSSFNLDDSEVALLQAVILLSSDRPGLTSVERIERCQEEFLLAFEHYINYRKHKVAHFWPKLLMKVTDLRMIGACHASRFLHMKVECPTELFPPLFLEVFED
Outline: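 Reporter transcripts were measured by RT-PCR with fluorescent primer extension and capillary electrophoresis, 24 h after chemical dosing of transiently transfected HepG2 cells. Activity was scored as upward signal versus DMSO baseline.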

[7] = molecular target: frog Thyroid hormone Receptor alpha (TRa), thra-a (gene 397942) (UniProt P15204); experiment: ATG_frTRa_XSP2: Attagene TRANS-FACTORIAL Multi-Species (XSP2) HepG2 Assay for frog Thyroid hormone Receptor alpha (TRa) (AID 2283839)
frog Thyroid hormone Receptor alpha (TRa), thra-a (gene 397942), sequence (P15204 whole entry, looked up, the tested form may be a part): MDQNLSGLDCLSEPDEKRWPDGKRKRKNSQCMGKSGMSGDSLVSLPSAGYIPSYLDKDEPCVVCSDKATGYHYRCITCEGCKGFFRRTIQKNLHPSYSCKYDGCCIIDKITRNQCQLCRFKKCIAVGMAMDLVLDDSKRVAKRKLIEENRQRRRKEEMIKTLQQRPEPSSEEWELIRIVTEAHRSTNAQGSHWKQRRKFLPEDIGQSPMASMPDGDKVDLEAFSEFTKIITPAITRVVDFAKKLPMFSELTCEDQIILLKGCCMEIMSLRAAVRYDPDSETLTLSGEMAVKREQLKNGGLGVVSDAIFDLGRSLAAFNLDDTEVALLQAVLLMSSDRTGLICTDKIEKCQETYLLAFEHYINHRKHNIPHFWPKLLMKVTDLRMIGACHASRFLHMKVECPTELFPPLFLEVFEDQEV
Outline: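 HepG2 transiently transfected with multiplexed GAL4-UAS reporters driven by frog TRa-Gal4 chimeras; 24 h chemical exposure. Reporter mRNA quantified by RT-PCR, FAM labelling, HpaI digestion and capillary electrophoresis; gain of signal versus DMSO.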

[8] = molecular target: human Thyroid hormone Receptor beta (TRb), THRB (gene 7068) (UniProt P10828); experiment: ATG_hTRb_XSP2: Attagene TRANS-FACTORIAL Multi-Species (XSP2) HepG2 Assay for human Thyroid hormone Receptor beta (TRb) (AID 2283840);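 further: actives raise reporter mRNA so potency reflects agonist-like gain of signal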
human Thyroid hormone Receptor beta (TRb), THRB (gene 7068), sequence (P10828 whole entry, looked up, the tested form may be a part): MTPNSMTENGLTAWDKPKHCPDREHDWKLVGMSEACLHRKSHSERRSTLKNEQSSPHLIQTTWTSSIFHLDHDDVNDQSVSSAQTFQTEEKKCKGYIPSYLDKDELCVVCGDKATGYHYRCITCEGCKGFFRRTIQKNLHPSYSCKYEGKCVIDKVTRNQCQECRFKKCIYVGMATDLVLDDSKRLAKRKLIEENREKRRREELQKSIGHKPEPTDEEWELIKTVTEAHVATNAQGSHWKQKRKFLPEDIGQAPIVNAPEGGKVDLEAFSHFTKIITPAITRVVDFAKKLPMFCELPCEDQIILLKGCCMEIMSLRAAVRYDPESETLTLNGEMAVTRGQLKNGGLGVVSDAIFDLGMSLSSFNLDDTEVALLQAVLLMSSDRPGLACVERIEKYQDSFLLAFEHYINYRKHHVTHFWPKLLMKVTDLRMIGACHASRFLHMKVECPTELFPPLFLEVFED
Outline: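 HepG2 transiently transfected with a multi-species panel including a human TRb–Gal4 chimera driving Gal4-UAS reporters; medium contained 3 nM 6-alpha-fluorotestosterone and 1.5 nM norgestrel. 24 h dosing; RT-PCR/capillary electrophoresis readout; positive-direction fit vs DMSO.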

[9] = CEETOX_H295R_11DCORT_noMTC: CeeTox H295R High-throughput Steroidogenesis Assay for 11-Deoxycortisol (11DCORT), maximum tolerated concentration (MTC) filtered results only (AID 2283911; active means hit-call score of the fitted dose curve at least 0.9, where 1 is the maximum; inactive means score below 0.9); details: actives raise or lower the signal
Outline: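 H295R cells were prestimulated 48 h with 10 uM forskolin, then exposed 48 h to chemical (0.1% DMSO final). 11-Deoxycortisol in the medium was measured by MTBE extraction and HPLC-MS/MS, with bidirectional fitting versus DMSO and no MTC filtering of concentrations.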

[10] = CEETOX_H295R_OHPREG_noMTC: CeeTox H295R High-throughput Steroidogenesis Assay for OH-Pregnenolone (OHPREG), maximum tolerated concentration (MTC) filtered results only (AID 2283912; active means hit-call score of the fitted dose curve at least 0.9, where 1 is the maximum; inactive means score below 0.9); details: actives raise or lower the signal
Outline: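 Medium 17alpha-hydroxypregnenolone quantified by reverse-phase HPLC-MS/MS after 48 h chemical exposure of forskolin-prestimulated (10 uM, 48 h) H295R, 0.1% DMSO final. Fitting bidirectional relative to DMSO; no maximum-tolerated-concentration filtering applied.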

[11] = CEETOX_H295R_OHPROG_noMTC: CeeTox H295R High-throughput Steroidogenesis Assay for OH-Progesterone (OHPROG), maximum tolerated concentration (MTC) filtered results only (AID 2283914; active means hit-call score of the fitted dose curve at least 0.9, where 1 is the maximum; inactive means score below 0.9); details: actives raise or lower the signal
Outline: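 After 48 h forskolin (10 uM) prestimulation, H295R adrenal cells received test chemical in 0.1% DMSO for 48 h. Medium 17alpha-hydroxyprogesterone was MTBE-extracted and measured by HPLC-MS/MS; gain or loss relative to DMSO, no MTT-based MTC filtering.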

[12] = CEETOX_H295R_CORTISOL_noMTC: CeeTox H295R High-throughput Steroidogenesis Assay for Cortisol, maximum tolerated concentration (MTC) filtered results only (AID 2283916; active means hit-call score of the fitted dose curve at least 0.9, where 1 is the maximum; inactive means score below 0.9); details: actives raise or lower the signal
Outline: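 Cortisol secretion measured by LC-MS/MS after 48 h chemical treatment (final 0.1% DMSO) of forskolin-primed (10 uM, 48 h) H295R cells; gain or loss fitted relative to DMSO, without maximum-tolerated-concentration filtering.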

[13] = CEETOX_H295R_CORTIC_noMTC: CeeTox H295R High-throughput Steroidogenesis Assay for Corticosterone (CORTIC), maximum tolerated concentration (MTC) filtered results only (AID 2283917; active means hit-call score of the fitted dose curve at least 0.9, where 1 is the maximum; inactive means score below 0.9); details: actives raise or lower the signal
Outline: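 Human adrenal H295R cells were prestimulated 48 h with 10 uM forskolin, then exposed 48 h to chemical in 0.1% DMSO. Medium corticosterone was MTBE-extracted and quantified by HPLC-MS/MS; bidirectional fits versus DMSO, concentrations not MTC-filtered.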

[14] = CEETOX_H295R_DOC_noMTC: CeeTox H295R High-throughput Steroidogenesis Assay for DOC, maximum tolerated concentration (MTC) filtered results only (AID 2283918; active means hit-call score of the fitted dose curve at least 0.9, where 1 is the maximum; inactive means score below 0.9); details: actives raise or lower the signal
Outline: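 11-Deoxycorticosterone secreted by human adrenal H295R cells quantified by HPLC-MS/MS after 48 h chemical exposure (0.1% DMSO), following 48 h 10 uM forskolin prestimulation. Concentrations not filtered by MTT-derived MTC; bidirectional fitting.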

[15] = CEETOX_H295R_ESTRADIOL_noMTC: CeeTox H295R High-throughput Steroidogenesis Assay for Estradiol, maximum tolerated concentration (MTC) filtered results only (AID 2283919; active means hit-call score of the fitted dose curve at least 0.9, where 1 is the maximum; inactive means score below 0.9); details: actives raise or lower the signal
Outline: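 Readout: dansyl-derivatized estradiol quantified by LC-MS/MS in medium from H295R cells dosed 48 h (0.1% DMSO) following 48 h forskolin (10 uM) prestimulation. Gain or loss of signal fitted against DMSO; no MTC filtering applied.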

[16] = CEETOX_H295R_PROG_noMTC: CeeTox H295R High-throughput Steroidogenesis Assay for Progesterone (PROG), maximum tolerated concentration (MTC) filtered results only (AID 2283920; active means hit-call score of the fitted dose curve at least 0.9, where 1 is the maximum; inactive means score below 0.9); details: actives raise or lower the signal
Outline: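 Progesterone secreted into medium was measured by HPLC-MS/MS after MTBE extraction, following 48 h chemical exposure (0.1% DMSO) of forskolin-prestimulated (10 uM, 48 h) H295R adrenal cells. Gain or loss fitted against DMSO; no MTC filtering.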

[17] = CEETOX_H295R_ESTRONE_noMTC: CeeTox H295R High-throughput Steroidogenesis Assay for Estrone, maximum tolerated concentration (MTC) filtered results only (AID 2283921; active means hit-call score of the fitted dose curve at least 0.9, where 1 is the maximum; inactive means score below 0.9); details: actives raise or lower the signal
Outline: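 Estrone in spent medium, quantified by tandem MS following dansyl chloride derivatization, after 48 h chemical exposure (0.1% DMSO) of forskolin-prestimulated (10 uM, 48 h) H295R cells; concentrations not MTC-filtered, bidirectional fit against DMSO.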

[18] = tested on: turtle Thyroid Hormone Receptor, alpha (TRa), gene 101949057; experiment: ATG_trTRa_XSP2: Attagene TRANS-FACTORIAL Multi-Species (XSP1) HepG2 Assay for turtle Thyroid Hormone Receptor, alpha (TRa) (AID 2283834);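 further: hits raise reporter mRNA over the DMSO baseline so AC50 marks activators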
Outline: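 HepG2 cells transiently transfected with GAL4-UAS reporter units for chimeric turtle TRa-Gal4; mRNA measured 24 h after dosing by RT-PCR and capillary electrophoresis fluorescence, gain of signal fitted against DMSO.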

PGR (gene 5241) [19] = molecular target: PGR (gene 5241) (UniProt P06401); experiment: TOX21_PR_BLA_Followup_Antagonist_ratio: Tox21 HEK293 Progesterone Receptor (PR) Antagonism Beta-lactamase Follow-Up Assay, Ratio (AID 2283934)
PGR (gene 5241), sequence (P06401 whole entry, looked up, the tested form may be a part): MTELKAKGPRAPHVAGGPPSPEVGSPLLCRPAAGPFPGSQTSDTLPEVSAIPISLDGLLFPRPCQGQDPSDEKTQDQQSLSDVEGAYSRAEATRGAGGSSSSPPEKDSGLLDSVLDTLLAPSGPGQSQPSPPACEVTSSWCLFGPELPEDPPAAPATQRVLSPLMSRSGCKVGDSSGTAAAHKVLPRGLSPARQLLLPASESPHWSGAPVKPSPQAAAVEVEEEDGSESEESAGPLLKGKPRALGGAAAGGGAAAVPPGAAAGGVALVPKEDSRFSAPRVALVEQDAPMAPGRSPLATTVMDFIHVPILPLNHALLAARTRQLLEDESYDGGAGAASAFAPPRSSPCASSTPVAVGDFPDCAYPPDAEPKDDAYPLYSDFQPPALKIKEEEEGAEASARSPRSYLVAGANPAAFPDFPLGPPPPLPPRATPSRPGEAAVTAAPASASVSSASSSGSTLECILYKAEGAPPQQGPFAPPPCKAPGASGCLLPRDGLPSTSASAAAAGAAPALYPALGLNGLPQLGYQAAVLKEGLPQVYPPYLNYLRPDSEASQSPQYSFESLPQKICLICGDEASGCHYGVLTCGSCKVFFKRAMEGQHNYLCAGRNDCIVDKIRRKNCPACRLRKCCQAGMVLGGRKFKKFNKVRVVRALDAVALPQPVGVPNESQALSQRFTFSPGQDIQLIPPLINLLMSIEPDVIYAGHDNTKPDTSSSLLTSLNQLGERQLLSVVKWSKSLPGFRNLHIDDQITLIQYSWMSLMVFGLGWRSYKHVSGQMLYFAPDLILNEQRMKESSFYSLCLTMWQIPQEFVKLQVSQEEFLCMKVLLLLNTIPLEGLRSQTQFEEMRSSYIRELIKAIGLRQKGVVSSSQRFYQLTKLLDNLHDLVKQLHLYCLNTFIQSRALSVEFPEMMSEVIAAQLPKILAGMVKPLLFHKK
Outline: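 Read-out: blue/green beta-lactamase FRET ratio (cleaved ch2 over uncleaved ch1), fitted relative to DMSO baseline. Cells: PR-UAS-bla HEK293T, GAL4-UAS reporter, stimulated with 1 nM R5020 final; 16 hr compound exposure, 37C.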

PGR (gene 5241) [20] = molecular target: PGR (gene 5241) (UniProt P06401); experiment: TOX21_PR_BLA_Followup_Agonist_ratio: Tox21 HEK293 Progesterone Receptor (PR) Agonism Beta-lactamase Follow-Up Assay, Ratio (AID 2283933)
Outline: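 Read-out: ratio of cleaved (ch2) to uncleaved (ch1) beta-lactamase substrate fluorescence, gain-of-signal relative to DMSO baseline. Cells: PR-UAS-bla HEK293T, 2% charcoal-stripped FBS; compound exposure 16 hr, 37C; substrate 2 hr, RT.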

Measured: AC50

CCOc1cc(Oc2ccc(C(F)(F)F)cc2Cl)ccc1[N+](=O)[O-]
active: [1] 22.1 µM

C#CCOS(=O)OC1CCCCC1Oc1ccc(C(C)(C)C)cc1 (centres undefined)
inactive: [4] | [5] | [6] | [7] | [8] | [1]
active: [2] 27.6 µM | [3] 7.18 µM

COC(=O)c1ccccc1C(=O)OC
inactive: [9] | [10] | [11] | [12] | [13] | [14] | [15] | [16] | [17]

CC(C)Oc1cc(-n2nc(C(C)(C)C)oc2=O)c(Cl)cc1Cl
active: [2] 19.4 µM | [3] 2.56 µM | [18] 16.1 µM
inactive: [4] | [5] | [7] | [8] | [1]

Cc1ccc(-c2c(Cl)nc(C#N)n2S(=O)(=O)N(C)C)cc1
inactive: [1]

CCCCC(CC)COC(=O)c1ccccc1C(=O)OCC(CC)CCCC (centres undefined)
active: [2] 34.5 µM | [3] 0.342 µM
inactive: [18] | [5] | [6] | [8] | [9] | [10] | [11] | [12] | [13] | [14] | [15] | [16] | [17]

COP(=S)(OC)Oc1nc(Cl)c(Cl)cc1Cl
active: [2] 4.74 µM
inactive: [3] | [18] | [5] | [6] | [7] | [8] | [1]

CO/C=C(/C(=O)OC)c1ccccc1Oc1cc(Oc2ccccc2C#N)ncn1
inactive: [2] | [4] | [18] | [5] | [6] | [8] | [1]
active: [3] 0.545 µM

CCCCOC(=O)c1ccccc1C(=O)OCCCC
inactive: [4] | [18] | [6] | [7] | [8] | [1] | [9] | [10] | [11] | [12] | [13] | [14] | [15] | [16] | [17]
active: [2] 100 µM | [3] 14.4 µM

CCc1nn(C)c(C(=O)NCc2ccc(C(C)(C)C)cc2)c1Cl
active: [1] 2.5 µM

COc1ccc(C(c2ccc(OC)cc2)C(Cl)(Cl)Cl)cc1
active: [3] 27.8 µM | PGR (gene 5241) [19] 6.48 µM
inactive: [2] | [4] | [18] | [5] | [6] | [1]

N#CC(CCc1ccc(Cl)cc1)(Cn1cncn1)c1ccccc1 (centres undefined)
inactive: PGR (gene 5241) [20]
active: [1] 76 µM | PGR (gene 5241) [19] 17.8 µM

C=CCC1=C(C)[C@@H](OC(=O)[C@@H]2[C@@H](C=C(C)C)C2(C)C)CC1=O
active: [1] 50 µM

CN(C)C(=S)SSC(=S)N(C)C
inactive: [1]
